Here are results for 63 compounds from PubChem BioAssay AID624330 (Southern Research Specialized Biocontainment Screening …, 2012).

About 2,100 (0.62%) of roughly 340,000 compounds were called active.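 How the source made its calls: active means first-screen hits whose inhibition reached a set limit at any dose in the follow-up dose series; inconclusive means inhibition above the set first-screen limit but never retested; inactive means the rest.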 The list is a sample of the results. Entries with a potency or affinity are not part of this list.

Rac GTPase-activating protein 1 (Homo sapiens), sequence (Q9H0H5 whole entry, looked up): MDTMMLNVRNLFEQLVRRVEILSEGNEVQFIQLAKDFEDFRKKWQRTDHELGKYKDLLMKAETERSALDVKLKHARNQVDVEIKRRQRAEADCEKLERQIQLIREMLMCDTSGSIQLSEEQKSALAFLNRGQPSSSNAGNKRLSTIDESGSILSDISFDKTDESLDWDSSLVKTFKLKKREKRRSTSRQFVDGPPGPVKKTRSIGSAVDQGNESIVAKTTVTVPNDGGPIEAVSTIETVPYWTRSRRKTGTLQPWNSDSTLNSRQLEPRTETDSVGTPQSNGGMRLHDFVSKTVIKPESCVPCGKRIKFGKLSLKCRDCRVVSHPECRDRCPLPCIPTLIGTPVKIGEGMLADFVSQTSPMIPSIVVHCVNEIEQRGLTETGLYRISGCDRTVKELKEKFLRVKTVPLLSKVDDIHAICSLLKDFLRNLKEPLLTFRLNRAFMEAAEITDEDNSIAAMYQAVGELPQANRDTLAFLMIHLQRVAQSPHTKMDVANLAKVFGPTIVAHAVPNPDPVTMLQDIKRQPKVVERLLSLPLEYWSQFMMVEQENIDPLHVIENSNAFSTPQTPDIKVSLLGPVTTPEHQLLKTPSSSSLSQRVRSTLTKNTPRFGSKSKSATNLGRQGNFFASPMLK

The test has as its target Rac GTPase-activating protein 1 (Homo sapiens) (UniProt Q9H0H5). The test can be described thus: MgcRacGAP GTPase-activating activity inhibitors, confirmation, biochemical, ADP Hunter fluorescence, primary and confirmatory (AID 624330).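 Further: fluorescence reports GDP produced by GAP-driven GTP hydrolysis.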 As to conditions: MgcRacGAP-stimulated Rac1 GTP hydrolysis, at 30 µM, stronger effect = higher value, GST-tagged Rac1 F28L mutant substrate.
`Cc1ccc(-c2c(C(=O)NC(C)C)oc(=O)c3ccccc23)cc1`: the inhibition is 5.65% (inactive). For `CCCCSc1ncnc2c1ncn2C1CCCCO1` (stereo not drawn) the value was 0.67% (inactive); for `CC12CCC(C(=O)Nc3cc(Cl)ccc3Cl)(C(Br)C1=O)C2(C)C` (stereo not drawn), 8% (inactive).

Consider `CC(=O)/C(=C/N(C)C)Sc1ccc(C)cc1`, for which the inhibition was -4.58% (inactive). The value for `COC(=O)[C@@]12CCCN1[C@H](c1ccc(-c3ccccc3)cc1)[C@@H]1C(=O)N(C)C(=O)[C@@H]12` was 10.8% (inactive). As to `O=C(COC(=O)CCS(=O)(=O)c1ccc(Cl)cc1)Nc1ncc(Cl)cc1Cl`, the inhibition was -0.72% (inactive). For `CCN=C1S/C(=C\c2cc(OCC)c(O)cc2Br)C(=O)N1CC` the value was 14.2% (inactive). The value for `NC1=NC(=O)/C(=C\c2ccc(O)c([N+](=O)[O-])c2)S1` was 2.32% (inactive); that for `COc1ccc(/C=C2\SC(=O)N=C2N)cc1OC` was -3.06% (inactive); that for `CCN=C1S/C(=C\c2ccc(OCC)c(OC)c2)C(=O)N1CC` was 2.65% (inactive). For `NC1=NC(=O)S/C1=C\c1ccc(F)cc1`, the inhibition is -6.63% (inactive). For `C=CCOc1ccc(/C=C2\SC(N)=NC2=O)cc1OC` the value was 7.81% (inactive); for `CCOc1ccc(N2C(=O)S/C(=C\c3ccc(O)c(OCC)c3)C2=O)cc1`, 9.4% (inactive); for `CC(C)(C)c1ccc(/C=C2\SC(=O)N=C2N)cc1`, 2.11% (inactive). The value for `C/C=C/c1ccc(OCCN2CCc3ccccc3C2)c(OC)c1` was 17.9% (inactive). The value for `Cc1ccc(C)c(NC(=O)CN(C)C(=O)c2cc([N+](=O)[O-])ccc2N2CCOCC2)c1` was 5.45% (inactive).

Regarding `Cc1ccc(SCC(=O)OCC(=O)N(CC(C)C)C2CCS(=O)(=O)C2)cc1C` (stereo not drawn), the inhibition was 9.24% (inactive). The value for `O=C(COC(=O)COc1ccc(Cl)cc1Br)NC1CC1` was -1.39% (inactive). As for `O=C(NCCN1CCOCC1)c1ccc(CS(=O)c2ccccc2Cl)o1` (stereo not drawn), the inhibition is -0.13% (inactive).

`COc1ccc(N2CCN(Cc3nc4sc(C)c(C)c4c(=O)[nH]3)CC2)cc1`: the inhibition is -6.7% (inactive). As for `COc1cc(/C=C2/NC(=O)N(Cc3ccccc3F)C2=O)cc(OC)c1O`, the inhibition was 26.3% (inactive).

Regarding `COc1ccc(/C=C2/NC(=O)N(Cc3ccccc3F)C2=O)cc1OC`, the inhibition was 5.3% (inactive). As for `CSc1ccc(CN2CCC(n3nccc3NC(=O)C3CCOC3)CC2)cc1` (stereo not drawn), the inhibition was 3.42% (inactive). The value for `Cc1ccc[n+](CC(=O)Nc2ccc(C)c(C)c2)c1` was -1.74% (inactive). For `Cc1ccc(NC(=O)CCc2ccc(C)o2)cc1` the value was -3.13% (inactive). The value for `CC(=O)c1ccc(NC(=O)C[n+]2cccc(C)c2)cc1` was 8.06% (inactive); that for `CC(=O)Nc1ccc(NC(=O)CCc2ccc(C)o2)cc1` was 10.6% (inactive); that for `CCOC(=O)C1C(c2cc(OC)c(O)c(OC)c2)NC(=S)NC1(O)C(F)(F)F` (stereo not drawn) was 4.21% (inactive).

Regarding `Cc1ccc(CNC(=O)C(c2ccccc2)c2ccccc2)cc1`, the inhibition was 6.74% (inactive). The value for `COc1ccc(S(=O)(=O)NNC(=O)c2cc3ccccc3o2)cc1` was 9.6% (inactive). The value for `O=C(NC1CC1)c1cc(F)c(F)cc1Cl` was 6.75% (inactive); that for `O=C(/C=C/c1ccc(Br)o1)Nc1nccs1` was -0.09% (inactive).

As for `O=C(Nc1ccc2c(c1)OC1(CCCC1)O2)C1CC1`, the inhibition is 9.85% (inactive). As for `Nc1ccc2c(c1)OC1(CCCCC1)O2`, the inhibition is 22.8% (inactive). As to `CC(O)[C@H]1CNC(=O)C(=O)N1CCc1cccc(F)c1` (stereo partly drawn), the inhibition was 5.42% (inactive).

For the compound `O=C(C1CC1)N1CCN(Cc2ccccc2)CC1`, the inhibition was 7.23% (inactive). The value for `COc1ccc(CN2CCC(C(=O)N3CCN(c4ccccc4F)CC3)CC2)cc1OC` was 8.86% (inactive); that for `CCOc1ccc(CN2CCC(C(=O)N3CCN(c4ccccc4F)CC3)CC2)cc1OC` was 23.7% (inactive). Turning to `COc1ccccc1N1CCN(Cc2ccc(Br)o2)CC1`, the inhibition was 29.6% (inactive). The value for `CCN1CCN(C(=O)C2CCN(Cc3cc(Cl)ccc3O)CC2)CC1` was 12.1% (inactive).

In the case of `COc1cc(CN2CCC(C(=O)N3CCN(c4ccccc4F)CC3)CC2)cc(OC)c1O`, the inhibition is 23.4% (inactive). For `COc1cc(CN2CCN(c3cccc(C)c3C)CC2)cc(OC)c1O` the value was 27% (inactive). The value for `COc1ccccc1N1CCN(Cc2ccsc2)CC1` was 25.3% (inactive); that for `CCC(C)NC(=O)C1c2ccccc2C(=O)N1Cc1ccc(F)cc1` (stereo not drawn) was 8.48% (inactive); that for `COc1ccc(NC(=O)CCCC(=O)O)cc1Cl` was 4.87% (inactive). The value for `CC(=O)c1ccc(S(=O)(=O)NCCC(=O)OC(C)C(=O)Nc2ccc(F)cc2)cc1` (stereo not drawn) was 5.33% (inactive).

As for `N#C/C(=C\c1cn(CC(=O)N2CCCCC2)c2ccccc12)C(=O)NCc1ccc2c(c1)OCO2`, the inhibition is 8.24% (inactive). For `Cc1cc(NC(=O)c2ccc(C#N)cc2)n(-c2ccccn2)n1` the value was 4.99% (inactive).

Turning to `N#Cc1ccc(OCc2nnc(SCC(=O)N3CCCc4ccccc43)n2-c2ccccc2)cc1`, the inhibition is 3.45% (inactive). The value for `CCCCN(C)CCNC(=O)Cn1c(=O)sc2ccccc21` was 5.94% (inactive). The value for `NC(N)=Nc1ccc(C=C2C=Cc3ccccc32)cc1` was 1.28% (inactive); that for `C=CCN(CC=C)Cc1nc(N)nc(Nc2ccccc2C)n1` was 6.1% (inactive); that for `CCOC(=O)CN=C1CC(C)(C)CC2=C1Sc1ncnc(N(C)C)c1N2` was 6.53% (inactive). As for `CC1(C)CC(=O)C([N+](=O)[O-])=C(NCCCC(=O)O)C1`, the inhibition was 6.3% (inactive). Regarding `Cc1ccc(S(=O)(=O)/N=C/N(C)C)cc1`, the inhibition is 4.85% (inactive). For `O=C(NCc1ccco1)c1ccc(S(=O)(=O)N2CCOCC2)cc1` the value was 12.1% (inactive); for `CCOC(=O)c1ccc(NC(=O)Nc2c(C)nn(C)c2C)cc1`, 6.05% (inactive); for `CC1CC(=O)N(c2ccc(NCCc3ccccc3)c([N+](=O)[O-])c2)C1=O` (stereo not drawn), 12.4% (inactive). For `COc1ccc(CCNc2ccc(N3C(=O)CC(C)C3=O)cc2[N+](=O)[O-])cc1` (stereo not drawn) the value was 3.45% (inactive); for `COCCNC(=O)C1CCCN(S(=O)(=O)c2c(C)noc2/C=C/c2cccs2)C1` (stereo not drawn), 5.26% (inactive); for `Cc1cc(Cc2cc(C)c(N)cc2C)c(C)cc1N`, 11.3% (inactive).

As for `Cc1cc(C)c(N)cc1C`, the inhibition was 5.41% (inactive).

Turning to `COc1ccc(S(=O)(=O)N(C)C[C@H]2Oc3c(NC(=O)C4CC4)cccc3C(=O)N([C@H](C)CO)C[C@@H]2C)cc1`, the inhibition is 13.9% (inactive).

One may read the inhibition as the drop in the measured response relative to a control, in per cent.
